# According to the antibiotic and cytotoxicity screens of Wong et al. (2023):
# Hit rate of the full screen: of about 39,000 compounds, about 3,300 (8.5%) were called active. Many of the other results were omitted from the sample, so actives are more common in it than they were.
# System: HepG2
# Test: cytotoxicity call (relative viability < 0.9)
# Conditions: 10 µM
row,Compound,cytotoxicity call
1,C[C@H]1CN([C@@H](C)CO)C(=O)c2cccc(NC(=O)CCCCCC(=O)Nc3ccccc3N)c2O[C@@H]1CN(C)Cc1ccc(-c2ccccc2)cc1,inactive
2,C[C@@H]1CCCCO[C@H](CN(C)C(=O)Nc2ccccc2)[C@H](C)CN([C@@H](C)CO)C(=O)c2cc(NC(=O)Nc3ccc(C(F)(F)F)cc3)ccc2O1,inactive
3,CCOn1ccnc1,inactive
4,COc1ccc(NC(=O)N(C)C[C@H]2Oc3c(NC(=O)c4cnccn4)cccc3C(=O)N([C@H](C)CO)C[C@H]2C)cc1,inactive
5,C[C@@H]1CCCCO[C@@H](CN(C)C(=O)C2CCCCC2)[C@@H](C)CN([C@@H](C)CO)C(=O)c2cc(NC(=O)NC3CCCCC3)ccc2O1,inactive
6,Cc1ccc(S(=O)(=O)Nc2ccc3c(c2)C(=O)N([C@H](C)CO)C[C@H](C)[C@@H](CN(C)Cc2ccc(-c4ccccc4)cc2)O3)cc1,inactive
7,N#CCCn1nc2c(c1N)CCC2,inactive
8,CN1C(=O)c2cc(NS(=O)(=O)c3cccc(F)c3)ccc2OC[C@H]2O[C@H](CC(=O)NCCN3CCCCC3)CC[C@H]21,inactive
9,C[C@H](CO)N1C[C@H](C)[C@@H](CN(C)Cc2ccncc2)OCCCC[C@H](C)Oc2ccc(NC(=O)NC3CCCCC3)cc2C1=O,inactive
10,O=C(C[C@H]1CC[C@H]2[C@@H](COC[C@H](O)CN2S(=O)(=O)c2ccc(F)cc2)O1)N[C@@H]1CCN(Cc2ccccc2)C1,inactive
11,C[C@H](CO)N1C[C@H](C)[C@@H](CN(C)Cc2ccc(-c3ccccc3)cc2)Oc2ccc(NC(=O)Nc3cccc4ccccc34)cc2C1=O,inactive
12,C[C@H](CO)N1C[C@H](C)[C@@H](CN(C)C(=O)NC2CCCCC2)Oc2c(NC(=O)Nc3ccc(C(F)(F)F)cc3)cccc2C1=O,active
13,C[C@@H]1CCCCO[C@H](CN(C)Cc2ccc3c(c2)OCO3)[C@@H](C)CN([C@H](C)CO)C(=O)c2cc(NC(=O)NC3CCCCC3)ccc2O1,inactive
14,C[C@@H]1CN([C@@H](C)CO)C(=O)Cc2cc(NC(=O)CCN3CCOCC3)ccc2O[C@H]1CN(C)C(=O)Nc1ccccc1,inactive
15,CC(C)(C)[S@](=O)N1Cc2cc(C(=O)N3CCCCC3)nc(-c3cccc(-c4cccc(C#N)c4)c3)c2[C@@H]1CCO,inactive
16,C[C@@H]1CCCCO[C@@H](CN(C)Cc2ccc(C(=O)Nc3ccccc3N)cc2)[C@@H](C)CN([C@H](C)CO)C(=O)c2cc(NS(=O)(=O)c3cccs3)ccc2O1,active
17,C[C@@H]1CN([C@@H](C)CO)S(=O)(=O)c2ccc(C#C[C@@H](C)O)cc2O[C@@H]1CN(C)C(=O)Nc1ccccc1,inactive
18,COc1ccc(CN(C)C[C@H]2OCCCC[C@@H](C)Oc3ccc(NC(=O)Nc4ccc(F)cc4)cc3C(=O)N([C@@H](C)CO)C[C@@H]2C)cc1,active
19,C[C@H]1CN([C@@H](C)CO)C(=O)c2cccc(NC(=O)CCCCCC(=O)Nc3ccccc3N)c2O[C@@H]1CN(C)CC1CCCCC1,active
20,CN1CCN(C(=O)C[C@H]2CC[C@H]3[C@@H](COC[C@H](O)CN3CC3CCCC3)O2)CC1,inactive
21,O=C(C1=C[C@H](c2coc3ccccc3c2=O)C[C@H](OCc2ccc(CO)cc2)O1)N1CCCCCCC1,inactive

row,Compound,cytotoxicity call
1,CN1CCN(C(=O)C[C@H]2CC[C@@H]3[C@@H](COc4ccc(NC(=O)C5CCCCC5)cc4C(=O)N3C)O2)CC1,inactive
2,CC[C@H](C(=O)O)N1CCCC1,inactive
3,CNC[C@@H]1Oc2c(NS(=O)(=O)c3cn(C)cn3)cccc2C(=O)N([C@H](C)CO)C[C@@H]1C,inactive
4,CC(C)(O)C#Cc1cccc(-c2nc(C(=O)NCCCN3CCOCC3)cc3c2[C@@H](CCO)N(S(=O)C(C)(C)C)C3)c1 (some centres not stated),inactive
5,O=c1[nH]cc(S(=O)(=O)N2CCN(c3ccccc3F)CC2)c(=O)[nH]1,inactive
6,C[C@@H]1CN([C@H](C)CO)C(=O)Cc2cc(NC(=O)CCCCCC(=O)Nc3ccccc3N)ccc2O[C@H]1CN(C)Cc1ccc(Cl)c(Cl)c1,inactive
7,Cl.NC[C@H](N)C(=O)O,inactive
8,C[C@H]1CCCCO[C@H](CN(C)CC2CCCCC2)[C@@H](C)CN([C@@H](C)CO)C(=O)c2cc(NC(=O)C3CCCCC3)ccc2O1,active
9,C[C@@H]1CCCCO[C@@H](CN(C)CC2CC2)[C@@H](C)CN([C@H](C)CO)C(=O)c2cc(NS(C)(=O)=O)ccc2O1,inactive
10,COc1cc(OC)c(S(=O)(=O)N(C)Cc2ccccc2)cc1S(=O)(=O)N(C)Cc1ccccc1,inactive
11,Nc1ncnc2nc[nH]c12,inactive
12,COc1ccc(NC(=O)Nc2ccc3c(c2)CC(=O)N([C@H](C)CO)C[C@@H](C)[C@H](CN(C)Cc2ccc(Oc4ccccc4)cc2)O3)cc1,active
13,C[C@@H]1CN([C@H](C)CO)C(=O)c2cc(NS(=O)(=O)c3ccccc3)ccc2O[C@@H](C)CCCCO[C@H]1CN(C)C(=O)Nc1ccccc1,inactive
14,C[C@@H]1CN([C@H](C)CO)C(=O)c2cc(NC(=O)Nc3ccc(C(F)(F)F)cc3)ccc2O[C@H]1CN(C)C(=O)Nc1ccc2c(c1)OCO2,inactive
15,COc1ccc(CN2C[C@H](C)[C@@H](OC)CN(C)C(=O)c3cc(NC(=O)c4nc5ccccc5s4)ccc3OC[C@@H]2C)cc1,inactive
16,Cc1noc(C)c1NC(=O)N(C)C[C@H]1Oc2c(NS(=O)(=O)c3cn(C)cn3)cccc2C(=O)N([C@@H](C)CO)C[C@@H]1C,inactive
17,COc1ccc([Si](C)(C)[C@H]2[C@H](CCO)O[C@@]3(C(=O)N(Cc4ccccc4)c4ccc(N(C=O)c5ccccc5)cc43)[C@@H]2C)cc1,active
18,C[C@H](CO)N1C[C@H](C)[C@H](CN(C)S(=O)(=O)c2cn(C)cn2)Oc2ccc(NS(=O)(=O)c3ccccc3)cc2C1=O,inactive
19,C[C@@H]1CN([C@@H](C)CO)C(=O)c2cc(NC(=O)Cc3cn(C)c4ccccc34)ccc2O[C@@H]1CN(C)C(=O)Nc1ccc(C(F)(F)F)cc1,inactive
20,C[C@@H]1CN([C@@H](C)CO)C(=O)c2cccc(NC(=O)Nc3ccc(C(F)(F)F)cc3)c2O[C@@H]1CN(C)C(=O)NC1CCCCC1,inactive
21,"C=C1CCC=C(C)CCC2C1CC2(C)C.O (single isomer, unassigned; (-)) [(-)E-CARYOPHYLLENE hydrate ]",inactive
